Data taken from publication PMC4336329 (PLoS ONE, 2015).
About 14,000 (4.5%) of roughly 310,000 compounds showed an effect of 50% or more. The effect is printed as a negative number. For the sample, strong results were picked, then their nearest neighbours and some compounds at random.

What follows are compounds tested against human ether-à-go-go-related gene (hERG) potassium channel (human, UniProt Q12809) (assay: primary screen, population patch clamp on CHO cells stably expressing hERG; higher = less effect of the substance).
human ether-à-go-go-related gene (hERG) potassium channel, sequence (Q12809 whole entry, looked up): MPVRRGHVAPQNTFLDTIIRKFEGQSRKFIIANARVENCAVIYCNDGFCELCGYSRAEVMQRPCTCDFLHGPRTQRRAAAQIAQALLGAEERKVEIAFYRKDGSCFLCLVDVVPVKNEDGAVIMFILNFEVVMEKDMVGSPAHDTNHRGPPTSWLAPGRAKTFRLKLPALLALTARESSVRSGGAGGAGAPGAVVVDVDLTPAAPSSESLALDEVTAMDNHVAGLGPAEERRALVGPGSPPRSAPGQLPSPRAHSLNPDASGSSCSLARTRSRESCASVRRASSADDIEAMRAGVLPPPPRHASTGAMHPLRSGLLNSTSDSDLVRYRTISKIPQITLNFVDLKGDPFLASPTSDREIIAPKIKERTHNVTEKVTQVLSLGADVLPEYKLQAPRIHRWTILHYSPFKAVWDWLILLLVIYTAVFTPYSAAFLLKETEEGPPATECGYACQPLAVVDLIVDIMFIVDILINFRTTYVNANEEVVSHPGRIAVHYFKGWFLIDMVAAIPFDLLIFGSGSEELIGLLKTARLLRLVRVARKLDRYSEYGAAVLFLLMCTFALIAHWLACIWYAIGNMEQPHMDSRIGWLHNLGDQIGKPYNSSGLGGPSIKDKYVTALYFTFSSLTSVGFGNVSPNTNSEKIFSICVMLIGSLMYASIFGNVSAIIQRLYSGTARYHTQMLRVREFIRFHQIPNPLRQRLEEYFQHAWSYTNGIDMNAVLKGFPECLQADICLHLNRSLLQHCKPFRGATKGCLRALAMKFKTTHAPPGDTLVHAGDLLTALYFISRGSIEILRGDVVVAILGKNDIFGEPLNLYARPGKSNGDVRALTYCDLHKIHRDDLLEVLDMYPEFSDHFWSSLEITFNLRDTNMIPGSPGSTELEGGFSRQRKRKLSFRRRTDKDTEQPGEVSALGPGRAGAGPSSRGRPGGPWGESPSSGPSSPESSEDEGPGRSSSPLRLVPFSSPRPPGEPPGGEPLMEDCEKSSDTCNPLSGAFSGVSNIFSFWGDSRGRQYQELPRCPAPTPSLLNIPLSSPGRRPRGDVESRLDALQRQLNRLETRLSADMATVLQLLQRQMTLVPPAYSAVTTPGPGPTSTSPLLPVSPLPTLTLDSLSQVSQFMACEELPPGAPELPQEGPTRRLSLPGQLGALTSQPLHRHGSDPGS
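Further: peak tail current of the secondary pulse compared with the same well before compound.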

First: O=C(c1ccc(CS(=O)c2ccccc2Cl)o1)N1CCCCCC1 (stereo not drawn)
Second: CSc1ccc(Cl)c(C(=O)N(C)CC(=O)Nc2ccc(N3CCOCC3)cc2)c1
The “hERG current change (%, negative = inhibition) at 10uM” value of the first is higher: 14.5% for the first, -0.854% for the second.

Going from `O=C(CC1C(=O)NCCN1C(=O)c1ccc([N+](=O)[O-])cc1)Nc1ccc(F)cc1` (stereo not drawn) to `CC1CN(C(=O)c2ccc(NS(=O)(=O)c3ccc(F)cc3)cc2)CC(C)O1` (stereo not drawn), the “hERG current change (%, negative = inhibition) at 10uM” value rises from -21.8% to 3.67%.

Compared with `O=C(Nc1nccs1)c1ccc2c(c1)C(=O)N(Cc1cccnc1)C2=O`, `Cc1ccc(C(=O)N/C(=C\c2ccc(-c3cc(Cl)ccc3Cl)o2)C(=O)NCc2cccnc2)cc1` is higher in “hERG current change (%, negative = inhibition) at 10uM” value: -4.17% for the first, 2.81% for the second.

Going from `CCCCNC(=O)c1ccc(CS(=O)(=O)c2ccc(C)cc2)o1` to `CCNC(=O)c1ccc(N(C)S(=O)(=O)c2cccs2)cc1`, the “hERG current change (%, negative = inhibition) at 10uM” value rises from 15.1% to 26.5%.

Compared with `CCOC(=O)c1ccc2cccc(C)n2c1=O`, `CCn1c(C)nc2c(=O)oc3ccccc3c21` is lower in “hERG current change (%, negative = inhibition) at 10uM” value: 3.05% for the first, -9.57% for the second.

Going from `COC(=O)C1CCN(C(=O)COC(=O)Cc2c[nH]c3ccccc23)CC1` to `Cc1ccc(/C=C(/NC(=O)c2ccccc2)C(=O)NCCc2c[nH]c3ccccc23)o1`, the “hERG current change (%, negative = inhibition) at 10uM” value falls from 3.1% to -21.3%.

First: Cc1ccc(CN(C(=O)c2cccs2)C2CCS(=O)(=O)C2)cc1 (stereo not drawn)
Second: O=C(COC(=O)c1ccc2c(c1)S(=O)(=O)N=C1CCCCCN12)NCCc1ccc(F)cc1
The “hERG current change (%, negative = inhibition) at 10uM” value of the first is lower: -46.5% for the first, -3.75% for the second.

First: CC1CCN(Cc2c(C(=O)N/N=C/c3cc(Br)ccc3O)nnn2-c2nonc2N)CC1
Second: O=C(O)c1ccc(N/N=C/c2ccc(-c3ccc(Cl)cc3Cl)o2)cc1
The “hERG current change (%, negative = inhibition) at 10uM” value of the first is higher: 19.9% for the first, 10.7% for the second.

First: CC1(C)CC(=O)c2ccc(O)cc2O1
Second: CC1(C)CC(=O)c2ccc(OCc3ccc([N+](=O)[O-])cc3)cc2O1
The “hERG current change (%, negative = inhibition) at 10uM” value of the first is higher: 4.03% for the first, -57.7% for the second.

Compared with `CC1(C)CC(=O)c2c(O)cc(OCc3ccc([N+](=O)[O-])cc3)cc2O1`, `O=C(O)c1ccc(N/N=C/c2ccc(-c3cccc(Cl)c3)o2)cc1` is lower in “hERG current change (%, negative = inhibition) at 10uM” value: 15.1% for the first, 8.51% for the second.

Going from `CN(C)CCNC(=O)/C(=C/c1ccc(-c2cccc(Cl)c2)o1)NC(=O)c1ccccc1` to `CN(C)CCNC(=O)/C(=C/c1ccc(-c2ccc(Cl)cc2)o1)NC(=O)c1ccccc1`, the “hERG current change (%, negative = inhibition) at 10uM” value falls from -72% to -80.9%.

First: CN(C)CCNC(=O)/C(=C/c1ccc(-c2ccc(Cl)cc2Cl)o1)NC(=O)c1ccccc1
Second: Cc1ccc(/C=C(\NC(=O)c2ccccc2)C(=O)NCCc2ccccn2)o1
The “hERG current change (%, negative = inhibition) at 10uM” value of the first is lower: -55.1% for the first, -12.8% for the second.
